The nature of assay [1]: NCI Yeast Anticancer Drug Screen. Data for the mec2-1 strain (AID 157). The conditions noted are these: S. cerevisiae mec2-1 strain, at 50.0 µM, hits give high values. Put shortly:
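Using mec2-1 yeast: add compound, measure growth, express inhibition versus vehicle-treated cultures.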

Assay [2] can be described thus: NCI Yeast Anticancer Drug Screen. Data for the sgs1 mgt1 strain (AID 161).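 Note: 0% = growth of cultures given vehicle only.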 To be noted: S. cerevisiae sgs1 mgt1 strain, at 50.0 µM, hits give high values. Put shortly: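 Yeast cells carrying a defined DNA-repair defect were exposed to test compounds. Growth inhibition was measured relative to vehicle-treated controls.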
Assay [3] can be described thus: NCI Yeast Anticancer Drug Screen. Data for the cln2 rad14 strain (AID 165).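 Note: 0% = growth equal to vehicle treated cultures.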 To be noted: S. cerevisiae cln2 rad14 strain, at 50.0 µM, hits give high values. Put shortly: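 Yeast strain cln2 rad14, bearing defects in cell cycle control and DNA repair, serves as the test system; values reflect growth inhibition compared with vehicle.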
Assay [4] is described as follows: NCI Yeast Anticancer Drug Screen. Data for the bub3 strain (AID 167). The conditions noted are these: S. cerevisiae bub3 mutant strain, at 50.0 µM, hits give high values. Put shortly:
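Whole-cell yeast assay. The mutant strain was incubated with compounds, and growth inhibition was determined by comparison with vehicle-treated cells.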

A short description of assay [5]: NCI Yeast Anticancer Drug Screen. Data for the mlh1 rad18 strain (AID 175). The conditions noted are these: S. cerevisiae mlh1 rad18 strain growth inhibition; at 50.0 µM; hits give high values. In outline: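 Steps: expose repair-defective yeast to compound; measure growth; express inhibition against vehicle-treated controls.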

This is part of a sample that, as a whole, favours compounds with a hit. Of some 79,000 tested, about 15% had one in any assay. Values without a mark were called inactive. Activity calls are given as the source filed them. Cut-off read from the data, not from the text of the source: active = growth inhibition above about 70%; inactive = the rest.

As to `CCOP(=O)(OCC)SC=C(Cl)Cl`, the growth inhibition in assay [1] is 5.5%; in assay [2], 2.1%; in assay [3] it was -10.6%; in assay [4] it was 5%; in assay [5], 6.15%.
The like results for `O=C(O)C(F)F` were, in that order, -1.2%, -18.2%, -31%, -15.3% and -3.15%.
In the case of `[Br][Sn]([Br])([CH2][Sn]([Br])([c]1ccccc1)[c]1ccccc1)[c]1ccccc1`, the growth inhibition in assay [5] is 81.7% (active).
For `C=CC(Cl)OC(=O)C(C)O` (centres undefined), the growth inhibition in assay [1] was 20.2%; in assay [2], 15.2%; in assay [3], 11.3%; in assay [4], 1.55%; in assay [5], 6.4%.
Consider `CCCC1(C(C)C)C(=O)NC(=S)NC1=O`, for which the growth inhibition in assay [1] is -7.2%; in assay [2], -1.9%; in assay [3], 6.55%; in assay [4] it was -10.6%; in assay [5], -24.1%.
With `O=Cc1ccccc1O.[Nd]`, the growth inhibition was -33.6% in assay [1]; 17.2% in assay [2]; 6.65% in assay [3]; 3.9% in assay [4]; 6.6% in assay [5].
For the compound `CN1C(=O)C[N+]([O-])=C(c2ccccc2)c2cc(Cl)ccc21`, the growth inhibition is 0.9% in assay [1]; -10.1% in assay [2]; 18.6% in assay [3]; -5.15% in assay [4]; -13.7% in assay [5].
The like results for `C[n+]1ccc2ccccc2c1-c1c2ccccc2cc[n+]1C` were, in that order, 3.65%, -2.55%, 18.9%, 3% and 6.05%.
As to `CCc1c2c(c(C)n1C)C(c1ccccc1)=NCC(=O)N2`, the growth inhibition in assay [1] is 21.1%; in assay [2] it was 21.7%; in assay [3], -7.1%; in assay [4], 13.4%; in assay [5], 3%.
Consider `CC(=O)[O][Sn]([CH2]C1CCCC1)([CH2]C1CCCC1)[CH2]C1CCCC1`, for which the growth inhibition was 99.3% (active) in assay [1]; 99.4% (active) in assay [2]; 98.9% (active) in assay [3]; 99% (active) in assay [4]; 99.1% (active) in assay [5].
As to `CN1C2CCC1CC1(C2)SCCS1`, the growth inhibition was 3.85% in assay [1]; 3.1% in assay [2]; 6.2% in assay [3]; 6.85% in assay [4]; 4.45% in assay [5].
As to `NC(Cc1c[nH]c2cc([N+](=O)[O-])ccc12)C(=O)O` (centres undefined), the growth inhibition in assay [1] is 2.15%; in assay [2], -33.9%; in assay [3], -7.45%; in assay [4] it was -43%; in assay [5], -0.25%.
For `Nc1cc([N+](=O)[O-])cc([N+](=O)[O-])c1`, the growth inhibition was -9.3% in assay [1]; 30.1% in assay [2]; 4.9% in assay [3]; 2.5% in assay [4]; 41.3% in assay [5].
On to `CC1(C)N=C(N)N=C(N)N1c1ccc(CCC(=O)Nc2cccc(S(=O)(=O)F)c2)c(Cl)c1`, for which the growth inhibition in assay [1] is 82.4% (active); in assay [2] it was 68%; in assay [3] it was -3.05%; in assay [4], -31.9%; in assay [5] it was 8.05%.
Consider `COC(=O)C1C(C)N1P(=O)(OC)OC` (centres undefined), for which the growth inhibition in assay [1] is 3.65%; in assay [2], -7.55%; in assay [3], -44%; in assay [4], -4.3%; in assay [5] it was 6.6%.
The matching figures for `Oc1ccccc1C=NCCN=Cc1ccccc1O.[Cu]`: -25.9%, -4.75%, -36.4%, 3.55% and -7.7%.
Turning to `O=c1ccc2c(O)c3ccoc3cc2o1`, the growth inhibition in assay [1] was -10%; in assay [2], 5.7%; in assay [3], -5.05%; in assay [4], 3.45%; in assay [5], -22.9%.
On to `CC1OC(O[C@@H]2C=C3CC[C@@H]4[C@H](CC[C@]5(C)[C@@H](c6ccc(=O)oc6)CC[C@]45O)[C@@]3(C)CC2)C(O)C(OC2OC(CO)C(O)C(O)C2O)C1O` (some centres undefined), for which the growth inhibition in assay [1] was 5.65%; in assay [2], -1.6%; in assay [3], 10.8%; in assay [4] it was 14.1%; in assay [5], 8.6%.
As to `OC1NC2CC3NC(O)C(O)NC3CC2NC1O` (centres undefined), the growth inhibition in assay [1] was -4.25%; in assay [2], 12.7%; in assay [3] it was 22.9%; in assay [4] it was 16.1%; in assay [5] it was 11.4%.
`O=S(=O)(c1ccc(O)cc1)c1ccccc1O`: the growth inhibition in assay [1] was -6.35%; in assay [2], 15.2%; in assay [3] it was 3.75%; in assay [4] it was 0.6%; in assay [5], 28.9%.
The matching figures for `Cc1cccc(CCl)c1`: -46.3%, -23.3%, -0.45%, -40.9% and -23.4%.
`CN1C2CCC1C(Br)C(=O)C2` (centres undefined): the growth inhibition in assay [5] was -51.2%.
Consider `c1ccc2sc(SNC3CCCCC3)nc2c1`, for which the growth inhibition in assay [1] was -65.1%; in assay [2] it was -60.1%; in assay [3] it was -128%; in assay [4], 13.6%; in assay [5], 2.4%.
As for `CSc1ccc([As](=O)(O)O)cc1`, the growth inhibition is 4.45% in assay [1]; 30.9% in assay [2]; 24.3% in assay [3]; -18.1% in assay [4]; 46.5% in assay [5].
As to `[Cl][Rh]([Cl])([Cl])[Cl].[NH-]CC[NH-]`, the growth inhibition in assay [1] was 15%; in assay [2], 15.7%; in assay [3] it was -17.4%; in assay [4] it was -9.95%; in assay [5] it was 8.55%.
On to `Cc1ncc(CNC(=O)N(CCCl)N=O)c(N)n1`, for which the growth inhibition in assay [1] is -6.8%; in assay [2] it was 6.3%; in assay [3], -10.2%; in assay [4], -4.2%; in assay [5] it was 32.1%.
For `O=C(COc1ccccc1Cl)Nc1ccc[n+](Cc2ccc(S(=O)(=O)F)cc2)c1`, the growth inhibition in assay [1] was -21.2%; in assay [2] it was 2.9%; in assay [3], -42.2%; in assay [4], -3.15%; in assay [5], -0.7%.
As for `CC[C@@]1(O)C(=O)OCc2c1cc1n(c2=O)Cc2cc3cc(OC)ccc3nc2-1`, the growth inhibition in assay [2] is 86.7% (active); in assay [4] it was 83.6% (active).

The record behind these values is PubChem BioAssay (NCI).
